Measurements: PubChem BioAssay AID1814 (Broad Institute, 2009)
The campaign covered roughly 300,000 compounds. About 22,000 (7.3%) were called active. Inconclusive results (about 2%) are left out. The sample as a whole holds a higher share of actives than the screen did. Values without a mark were called inactive. No stated cut-off is given here; in the data, active means activity score below about -60%; inconclusive means mostly about -28% to -61%; inactive means positive scores.

Test: Activators working through SNCA 5'UTR binding (MLPCN) (AID 1814)
Details: alpha-synuclein 5'UTR reporter, activators screen; active compounds read low; tested at 7.5 µM

| SMILES | activity score |
| --- | --- |
| CC1CCC(NC(=O)c2ccc(N3CCCC3=O)cc2)CC1 (centres undefined) | -64.3% (active) |
| Cc1ccnc(Nc2nc3ccccc3s2)n1 | -81.3% (active) |
| CC(C)[C@@H]1COC(c2cccc(C3=N[C@H](C(C)C)CO3)c2)=N1 | -152% (active) |
| Cc1ccc(F)c(NC(=O)CCc2ccccc2)c1 | -92.3% (active) |
| O=C(NCCc1ccc(F)cc1)c1n[nH]c2ccccc12 | -150% (active) |
| COc1ccccc1N1CCN(C(=O)CSc2ncnc3c2cnn3-c2ccc(C)c(C)c2)CC1 | -144% (active) |
| OCCCNc1nccc(-c2cc(Nc3cccc(Cl)c3)ncn2)n1 | 73.3% |
| COC(=O)c1sc(N2CCN(Cc3ccccc3)CC2)nc1N | -67.9% (active) |
| CC(C)(C)c1ccc(/C=C2\SC(=O)N=C2N)cc1 | -78.7% (active) |
| CC[C@]1(O)CC2CN(CCc3c([nH]c4ccccc34)[C@@](C(=O)OC)(c3cc4c(cc3OC)N(C=O)[C@H]3[C@@](O)(C(=O)OC)[C@H](OC(C)=O)[C@]5(CC)C=CCN6CC[C@]43[C@@H]65)C2)C1 (some centres undefined) | 102% |
| Cn1cc([N+](=O)[O-])c(C(=O)Nc2ccc3c(c2)OCCO3)n1 | -65.9% (active) |
| Oc1c(Cl)cc(Cl)c(Cl)c1Cc1c(O)c(Cl)cc(Cl)c1Cl | 77.3% |
| COc1ccccc1CSc1nc2ccccc2[nH]1 | -156% (active) |
| O=C(Nc1nnc(-c2ccccc2F)s1)c1ccccc1F | -172% (active) |
| O=C1c2ccccc2NC(c2ccccc2O)N1NS(=O)(=O)c1ccccc1 (centres undefined) | -64.1% (active) |
| N/C(=N\OC(=O)Cc1ccc([N+](=O)[O-])cc1)c1ccccn1 | -161% (active) |
| Cc1sc(NC(=O)c2ccc3ncsc3c2)c(C(N)=O)c1C | -130% (active) |
| O=C(COC(=O)c1cccc(Br)c1)Nc1cccc2c1C(=O)c1ccccc1C2=O | -79% (active) |
| CCN1CCN(C(C(=O)NC2CCCC2)c2cc3c(cc2[N+](=O)[O-])OCO3)CC1 (centres undefined) | -63% (active) |
| O=C(/C=C/c1ccc(N2CCOCC2)cc1)c1ccccc1 | -152% (active) |
| Cc1ccc(C(=O)Nc2nc3ccc(Cl)cc3s2)o1 | -183% (active) |
| Cc1ccc(Cl)c(OCC(=O)N2CCc3ccccc3C2)c1 | -117% (active) |
| COc1ccc2c(c1)CCc1c(C(=O)N3CCCC3)noc1-2 | -103% (active) |
| O=C(c1ccc(Cl)cc1)c1cnc(Nc2ccccc2)s1 | -159% (active) |
| COC(=O)c1ccc(CNC(=O)c2ccc3oc(C(C)C)nc3c2)cc1 | -95.9% (active) |
| CCCc1cc(C(=O)Nc2ccc(C(=O)OC)cc2)cs1 | -74% (active) |
| CCOC(=O)C1(Cc2ccccc2C(F)(F)F)CCN(C(=O)c2cc(C)n(C)n2)CC1 | -117% (active) |

| SMILES | activity score |
| --- | --- |
| Cn1ccc(NC(=O)Nc2ccc(Cl)cc2)n1 | -80.2% (active) |
| O=C(CSc1nc2ccccc2o1)N/N=C/c1ccccc1C(=O)O | -97.9% (active) |
| c1ccc(CSc2nnc(-c3ccco3)n2Cc2ccccc2)cc1 | -126% (active) |
| CC(=O)Nc1cccc(C(=O)OCC(=O)NCc2cc(C)c(O)c(C)c2)c1 | -62.5% (active) |
| NS(=O)(=O)c1ccccc1NC(=O)c1c(O)c2ccccc2[nH]c1=O | -64.6% (active) |
| CCn1c(SCC(=O)Nc2cccc(F)c2)nnc1-c1cc2cc(Br)ccc2o1 | -71.9% (active) |
| CCOC(=O)c1cc2n(c1C)-c1ccccc1C2=O | -108% (active) |
| CCN1C(=O)/C(=C2\SC(N3CCCCC3)=NC2=O)c2ccccc21 | -151% (active) |
| CC(=NCc1ccco1)c1c(C(F)(F)F)[nH]n(-c2nc3ccccc3s2)c1=O | -117% (active) |
| CCCC1=Nc2cc(C(=O)NCc3ccco3)ccc2Sc2ccccc21 | 87.6% |
| Clc1ccc(-c2csc(-c3ccncc3)n2)cc1 | -135% (active) |
| Cc1nc(-c2ccccc2)sc1C(=O)/C=C/c1ccccc1 | -83.8% (active) |
| CC(C)(C)C(=O)CSc1nc2ccccc2o1 | -109% (active) |
| CC(=O)c1ccc(NC(=O)CSC(=S)N2CCCC2)cc1 | -76.2% (active) |
| O=C(N/N=C/c1ccc([N+](=O)[O-])o1)c1cccc(S(=O)(=O)N2CCOCC2)c1 | -81.1% (active) |
| C/C(=N\NC(=O)c1cccnc1)c1ccc(-c2ccccc2)cc1 | -92.7% (active) |
| O=C(CSCc1ccccc1)N1CCc2ccccc21 | -92.8% (active) |
| COc1ccc(-c2noc(-c3cccc(OC)c3OC)n2)cc1OC | -193% (active) |
| S=C(NCc1ccco1)Nc1ccc2c(c1)OCCO2 | -105% (active) |
| Cc1cccc(-n2c(C)cc(/C=N\NC(=O)c3cccs3)c2C)c1 | -62.2% (active) |
| CCOC(=O)c1cc2cc(C)ccc2[nH]1 | -132% (active) |
| CC[C@H]1CN2CCc3cc(OC)c(OC)cc3[C@@H]2C[C@@H]1C[C@H]1NCCc2cc(OC)c(OC)cc21 | 109% |
| Cc1nonc1NC(=O)c1oc2ccccc2c1C | -127% (active) |
| C=C(C)CSc1nc(N)c2c3c(sc2n1)CCC3 | -152% (active) |
| CCN1/C(=C/C(=S)Nc2ccccc2)Sc2ccccc21 | -111% (active) |
| O=C(CCc1ccccc1)Nc1cccc(-c2nnc(-c3ccco3)o2)c1 | -74.1% (active) |
| O=C(Nc1ccc2oc(-c3ccc4ccccc4c3)nc2c1)c1cccs1 | -233% (active) |
